Structures are written as SMILES. Hit rate of the full screen: of about 220,000 compounds, about 2,000 (0.91%) were called active. Roughly 2% stayed inconclusive and do not appear here. Only a sample is shown. Potency and affinity values are given separately. Unmarked numbers belong to inactive results. Cut-off read from the data, not from the text of the source: inconclusive = inhibition above about 80% without an active follow-up result; inactive = below that; test concentration not stated here.

The assay in a line: M. tuberculosis H37Rv growth inhibitors, H37Rv strain (AID 1626).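 Note: bacteria incubated seven days before Alamar blue readout; 0% = bacteria only wells and 100% = bacteria with antibiotic wells.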 The settings on record: hits give high values, concentration not given here.
As to `COC(=O)C1=C(C(=O)OC)[C@@H]2N(Cc3ccccc3)c3ccccc3[C@@]23C[C@@H](C(=O)OC)N(C(=O)NC2CCCCC2)C3=N1`, the inhibition was -1.86%.
Turning to `CC(=O)c1ccc(NC(=O)C2CC(=O)N(Cc3ccccc3)C2)cc1` (centres undefined), the inhibition was -1.96%.
Under `CCOc1nc(-c2ccc(Cl)cc2)nc2ccccc12` stands -0.59%.
Take `CC(=O)N(c1ccc(Cl)cc1)c1c[nH]c2ccccc12`: the inhibition is -5.95%.
`O=C(CCl)N(c1ccc(Cl)cc1)c1c[nH]c2ccccc12`: the inhibition was 75.3%.
As to `O=C(CCl)N(Cc1ccccc1)c1ccccc1`, the inhibition is 77.7%.
Consider `O=C(N(c1ccccc1)c1ccccc1)N(c1ccccc1)c1ccccc1`, for which the inhibition was -4.02%.
As for `CCn1cc(-c2cc(C(F)(F)F)n3nc(C(=O)O)cc3n2)c(C)n1`, the inhibition is -10.8%.
Under `COc1ccc(C)cc1NC(=O)C1CCCCC1C(=O)O` (centres undefined) stands -8.21%.
Turning to `CCOC(=O)C(NCc1ccc(F)cc1)(NC(=O)c1ccccc1)C(F)(F)F` (centres undefined), the inhibition was -7.14%.
`Cc1nn(-c2ccccc2)c2[nH]c(=O)c(CNCc3ccc4c(c3)OCO4)cc12`: the inhibition was -1.83%.
Under `Cc1nn(-c2ccccc2)c2[nH]c(=O)c(CNCCN3CCOCC3)cc12` stands 3.32%; under `COc1cccc(NCc2cc3c(C(C)(C)C)nn(-c4ccccc4)c3[nH]c2=O)c1`, -5.67%; under `CCc1ccc(NCc2cc3c(C)nn(-c4ccccc4)c3[nH]c2=O)cc1`, 26%.
Then `CC(C)(C)c1nn(-c2ccccc2)c2[nH]c(=O)c(CNc3ccc4c(c3)OCCO4)cc12`, with 4.42%; and `CCOc1cccc(NCc2cc3c(C(C)(C)C)nn(-c4ccccc4)c3[nH]c2=O)c1`, with 70.7%.
Regarding `Cn1c(O)c(N=NC(=O)c2ccccc2O)c2ccccc21`, the inhibition is -0.85%.
Turning to `Cc1cc(C2(c3ccc(O)c(C)c3)OC(=O)c3ccccc32)ccc1O`, the inhibition is -1.73%.
In the case of `CC/C(C)=C1\SC(N2CCOCC2)=NC1=O`, the inhibition was 1.74%.
With `Cc1cc(C)nc(N2CCC(C(=O)NCc3ccccc3F)CC2)n1`, the inhibition was -8.28%.
For `CC(=O)Nc1ccn(-c2ccccc2)n1`, the inhibition was 0.92%.
Take `O=C(Nc1ccn(-c2ccccc2)n1)c1ccccc1Br`: the inhibition is 1.33%.
For the compound `CC(C)(C)C1CCc2sc(-c3nnc(CCl)o3)cc2C1` (centres undefined), the inhibition is 43.6%.
As for `COc1cc2[nH]c(=O)n3nc(-c4ccccc4)nc3c2cc1OC`, the inhibition was -2.98%.
Under `Cc1nc(N)nc(Cl)c1Cc1ccc(Cl)cc1` stands 3.47%; under `Cc1nc2ccc(Cl)cc2nc1C`, -12.2%.
Turning to `COC(=O)/C(C#N)=C/c1c[nH]c2ccccc12`, the inhibition is 7.57%.
For `CCCCCn1c(=O)c(C(=O)Nc2ccccc2S(N)(=O)=O)c(O)c2ccccc21`, the inhibition is 6.87%.
On to `CCCCn1c(=O)c(C(=O)Nc2ccsc2C(=O)OC)c(O)c2ccccc21`, for which the inhibition is 1.97%.
Under `CCCCn1c(=O)c(C(=O)Nc2ccccc2)c(O)c2ccccc21` stands -1.05%; under `CCCCCCn1c(=O)c(C(=O)Nc2c(C)n(C)n(-c3ccccc3)c2=O)c(O)c2ccccc21`, -5.05%; under `CCN(CC)S(=O)(=O)c1cc(C(=O)OCC(=O)NC(=O)c2cccn2C)ccc1C`, -5.23%.
In the case of `O=C(CCNc1ccc(F)cc1)c1cc2ccccc2o1`, the inhibition is -9.46%.
With `Cn1cc(Br)c(C(=O)NNC(=O)c2ccc(Br)cc2)n1`, the inhibition was 6.79%.
Regarding `CCN(CC)c1ccc(NC(=O)CCCCCN2C(=O)c3ccccc3C2=O)cc1`, the inhibition was -10.5%.
With `CCN(CC)c1ccc2c(c1)C(=O)N(C)C2=O`, the inhibition is 7.2%.
On to `O=C(Nc1ccc2oc(-c3ccccc3Cl)nc2c1)c1cncc(Br)c1`, for which the inhibition was -3.07%.
For `Brc1ccc(-c2csc(/N=C/N3CCCC3)n2)cc1`, the inhibition was 64.4%.
As to `CN(C)/C=N/c1nc(-c2ccc3c(c2)OCO3)cs1`, the inhibition is -11.6%.
In the case of `COc1ccc(CNC(=O)C2C3C=CC4(CN(Cc5cccnc5)C(=O)C24)O3)cc1` (centres undefined), the inhibition was -7.2%.
As to `COc1ccc(NC(=O)C(=O)N/N=C(\C)CC(=O)Nc2ccccn2)c(OC)c1`, the inhibition was -16.2%.
For `NS(=O)(=O)c1ccc(NC(=O)CCC2CCCCC2)cc1`, the inhibition is -3.12%.
Consider `O=C(CCc1ccc(Oc2cc([N+](=O)[O-])cc([N+](=O)[O-])c2)cc1)N1CCCCC1`, for which the inhibition was 3.78%.
Turning to `CC1CCN(C(=O)CCc2ccc(Oc3cc([N+](=O)[O-])cc([N+](=O)[O-])c3)cc2)CC1`, the inhibition is 71.9%.
Then `CC1(C)S/C(=N/N=C/c2ccco2)NC1=O`, with 3.45%; and `CCOc1ccc(-n2c(N)c(C(=O)N3CCN(C)CC3)sc2=S)cc1`, with 2.86%; and `CN(C)S(=O)(=O)N1CCN(c2ccc([N+](=O)[O-])c(N3CCOCC3)c2)CC1`, with 6.14%.
On to `Cc1c(O)ccc(-c2n[nH]c(C(=O)O)c2-c2nc3ccccc3s2)c1O`, for which the inhibition was -16.8%.
On to `O=C(CC(Sc1n[nH]c(-c2ccccc2)n1)c1ccccc1)NCc1ccccc1` (centres undefined), for which the inhibition was -4.33%.
As for `O=C(NCc1c(F)cccc1F)c1cc(COc2c(F)cccc2F)on1`, the inhibition was 4.13%.
`COC(=O)OCC12CCC(O1)C1(C)C(=O)OCC21` (centres undefined): the inhibition is 2.41%.
Consider `COC(/C=C/Nc1ccc(Br)cc1)=C(C#N)C#N`, for which the inhibition was -3.61%.
Take `CC1CCN(CCC(=O)NN)CC1`: the inhibition was 1.23%.
On to `CCOC(=O)/C(C#N)=N/Nc1ccccc1OC`, for which the inhibition was 12.6%.
Then `Nc1nc(Cl)cc(N2CCC(c3cc(-c4ccc(Cl)cc4Cl)n[nH]3)CC2)n1`, with 8.57%.
As for `COc1ccc(-c2cc(C3CCN(c4cc(Cl)nc(N)n4)CC3)[nH]n2)cc1`, the inhibition is 4.7%.
Under `O=c1c2c3c(sc2nc2n1N=C(c1cccs1)CS2)CCCC3` stands 3.06%.
Under `CC(=O)Nc1ccc(S(=O)(=O)N2CCN(CCN3CCOCC3)CC2)cc1Cl` stands -2.42%; under `O=C(NNc1nc2c(F)cc(F)cc2s1)c1ccccc1`, 6.46%; under `O=C(Nc1nc(-c2cc(F)ccc2F)cs1)C1=NN(c2ccccc2)C(=O)CC1`, 8.23%.
For the compound `O=C(Nc1nc2ccc(F)cc2s1)c1cccs1`, the inhibition is -2.98%.
Turning to `O=C(Nc1nc2ccccc2s1)c1ccc(F)cc1`, the inhibition was 2.23%.
With `O=C(CCc1ccccc1)Nc1nc2c(F)cc(F)cc2s1`, the inhibition is 12.2%.
Take `Cc1onc(-c2ccccc2)c1C(=O)Nc1nc(-c2cc(F)ccc2F)cs1`: the inhibition was -3.02%.
With `S=C(NCC1CCCO1)Nc1ccccc1Cl` (centres undefined), the inhibition is -6.63%.
Turning to `CC(C)(C)C(O)(CC#CCN1CCCC1)c1ccccc1` (centres undefined), the inhibition is -4.05%.
Then `O=C(NCC1OCCc2ccccc21)C1COc2ccccc2O1` (centres undefined), with 9.06%.
Consider `Cc1cccc(NC(=O)C2(c3cccs3)CCOCC2)n1`, for which the inhibition was -3.03%.
Turning to `CCn1c(=O)cc(N2CCN(C(=O)c3ccco3)CC2)[nH]c1=O`, the inhibition was 11.9%.
In the case of `O=C(COC(=O)C1CC1)Nc1ccc2[nH]c(=O)[nH]c2c1`, the inhibition is 1.3%.
For the compound `CCOC(=O)CSc1cc(C)nc2ccc(OC)cc12`, the inhibition is -0.58%.
`COC(=O)CSc1cc(C)nc2ccc(OC)cc12`: the inhibition was 10.7%.
With `CCCCOC(=O)C1=C(C)Nc2ncnn2C1c1cccc(OC)c1` (centres undefined), the inhibition is -2.89%.
Then `Cc1[nH]c2ccccc2c1/C=N/NC(=O)CNC(=O)c1ccccc1`, with -7.99%.
Then `Cc1cc(C)n(CC(C)NCc2cn[nH]c2-c2ccc(C)c(C)c2)n1` (centres undefined), with 1.18%.
In the case of `CC1=C(/C=C/C(C)=C/C=C/C(C)=C\C(=O)O)C(C)(C)CCC1`, the inhibition is -10.9%.
Take `CC1=C(/C=C/C(C)=C/C=C/C(C)=C/C(=O)O)C(C)(C)CCC1`: the inhibition was -5.32%.
For `CN(C)c1ccc(N=Nc2ccccc2C(=O)OCC(=O)N(C)C2CCCCC2)cc1`, the inhibition is 27.3%.
As for `CN(C)c1ccc(N=Nc2ccccc2C(=O)OCC(=O)NC2CCCC2)cc1`, the inhibition is 46%.
In the case of `Nc1cc(C(=O)c2cccs2)ccc1Cl`, the inhibition is -7.59%.
Consider `Cc1ncc([N+](=O)[O-])n1CC(=O)NC(C)(C)C`, for which the inhibition is -1.73%.
Take `CC(=O)N/C(=C\c1ccc(F)cc1)C(=O)N(C)C`: the inhibition was -5.54%.
Under `COc1ccc(N2CCN(C(CNC(=O)c3cccc(Cl)c3)c3cccnc3)CC2)cc1` (centres undefined) stands -9.59%.
For the compound `COc1ccc(CCNCC(O)COc2cccc(Br)c2)cc1` (centres undefined), the inhibition was -1.52%.
Turning to `OC(CNCCc1ccccc1)COc1ccc(OCC(O)CNCCc2ccccc2)cc1` (centres undefined), the inhibition is -6.51%.
For the compound `CCN(CC)S(=O)(=O)c1ccc(N2CCOCC2)c(NC(=O)c2cccc3ccccc23)c1`, the inhibition is 11.2%.
Turning to `CC1CN(C(=O)c2cccc(S(=O)(=O)N3CCOCC3)c2)CC(C)O1` (centres undefined), the inhibition is -11.8%.
As to `Cc1ccccc1-n1ncc(C(C)NC(=O)c2ccccc2)c1C` (centres undefined), the inhibition is -0.68%.
With `O=C(NCc1ccccc1)NC(=O)c1ccccc1`, the inhibition is -2.58%.
On to `COCCN=C1Sc2nc3ccc(C)cc3cc2CN1Cc1ccco1`, for which the inhibition is -8.23%.
Under `COCCN=C1Sc2nc3cc(C)c(C)cc3cc2CN1Cc1cccs1` stands 10%; under `O=C(O)c1cn(-c2ccc(F)c(F)c2)c2c(F)c(F)c(F)c(F)c2c1=O`, 6.77%.
For `Cc1c(-n2cc(C(=O)O)c(=O)c3cc(F)c(N4CCCC4)c(F)c32)c(=O)n(-c2ccccc2)n1C`, the inhibition is 3.58%.
Turning to `COC(=O)c1c(N2C(=O)[C@H]3[C@@H](C2=O)[C@]2(C(=O)Nc4c2ccc(C)c4C)N2CCC[C@@H]32)sc(C)c1C`, the inhibition was 4.68%.

For orientation: inhibition means the drop in the measured response relative to a control, in per cent.
